This is a sample that favours compounds with a hit; in the whole collection about 2.2% have one here.
HGIII-sPLA2 inh: Blocks human group III sPLA2 activity; AID 743126; QFRET BODIPY PC-A2 liposome hydrolysis, fluorescence; inhibition, % at 12.2 µM; Q9NZ20; 370,000 compounds, 0.56% hits;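 active = inhibition above mean plus 3 SD of compounds lying within the high and low control bounds, cut at about 19% in these data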;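 also: 0% = median of test compound wells and 100% = no enzyme DMSO wells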
Target sequence (Q9NZ20 whole entry, looked up): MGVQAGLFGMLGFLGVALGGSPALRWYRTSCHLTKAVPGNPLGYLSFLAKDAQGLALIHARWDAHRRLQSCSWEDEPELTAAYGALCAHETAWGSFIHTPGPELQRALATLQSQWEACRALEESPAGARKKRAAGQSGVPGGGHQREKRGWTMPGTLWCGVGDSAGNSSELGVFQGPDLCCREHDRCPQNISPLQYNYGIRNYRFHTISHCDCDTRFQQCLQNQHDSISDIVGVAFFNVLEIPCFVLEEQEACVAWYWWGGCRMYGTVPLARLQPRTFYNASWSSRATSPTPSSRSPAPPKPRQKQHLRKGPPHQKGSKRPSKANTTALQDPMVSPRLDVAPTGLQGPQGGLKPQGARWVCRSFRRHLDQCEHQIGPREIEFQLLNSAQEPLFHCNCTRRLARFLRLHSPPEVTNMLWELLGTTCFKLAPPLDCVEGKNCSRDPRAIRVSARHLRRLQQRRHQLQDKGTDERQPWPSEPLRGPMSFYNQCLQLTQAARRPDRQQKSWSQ
Mot1-301 SUMO: blocks SUMOylation pathway, rescuing yeast Mot1-301 growth; growth rescue, % at 18.8 µM; 320,000 compounds, 1% hits; S. cerevisiae Mot1-301 growth rescue, ATP luminescence, 38.5C; percent above DMSO median, 100 means doubled;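 active = every valid replicate shows activation above 250% relative to neutral control wells; inactive = the rest, any valid replicate at or below 250%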;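 also: OY570 slx delta 5 strain wells were the positive control but not used for scaling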
SKN-1 inh: blocks SKN-1 activity in C. elegans. inhibition, % at 21.8 µM. 360,000 compounds, 0.49% hits. C. elegans VP596 Pgst-4::GFP/RFP ratio, acrylamide-induced, 24 h;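 active = interference check ratio from 0.5 to 1.5 plus GFP to RFP signal ratio inhibition reaching or exceeding a fixed threshold, cut at about 30% in these data, passing the limit was not always enough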
Efflux pump inh: blocks antifungal efflux pumps in multiplex yeast assay; S. cerevisiae Candida pump triplex, Nile Red efflux; inhibition, % at 10 µM; 330,000 compounds, 0.44% hits; AID 485275;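 active = plate passing quality check with inhibition over a set limit, or well fluorescence over plate mean plus 4 SD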;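 also: Nile Red retained in pooled yeast measured as flow cytometry median fluorescence; 0% = buffer negative control and 100% = Enniatin B positive control; higher means more Nile Red kept so more efflux inhibition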
Active calls of the source: *; nt = no result given; ! = not active in a repeat.

SMILES | HGIII-sPLA2 inh | Mot1-301 SUMO | SKN-1 inh | Efflux pump inh
O=C(NCCCN1CCOCC1)c1cccc(S(=O)(=O)Nc2ccccc2Cl)c1 | -3 | 243 | 2 | 0
COC(=O)C1CSc2[nH]c(=O)sc2C1c1ccc(OC)c(OC)c1 (centres undefined) | 4 | -8 | -5 | 0
CN(C)c1nc(SCc2ccccc2Cl)nc2c1CCCC2 | nt | 158 | 31* | 0
Cc1ccc(NC(=C(C#N)C#N)c2ccccc2)cc1 | 4 | nt | 1 | nt
CC(C)CN(CC(C)C)S(=O)(=O)N1CCC(C(=O)N2CCc3ccccc3C2)CC1 | 0 | -2 | 8 | 0
C[C@@H]1C=C(C(=O)N2CCOCC2)O[C@H](OCc2ccc(CO)cc2)C1 | 5 | -1 | 10 | nt
O=S(=O)(Nc1ccc(C(F)(F)F)cc1)c1cnc[nH]1 | -40 | -7 | 38* | 0
COc1ccc(CNC(=O)c2ccc(S(=O)(=O)N3CCOCC3)cc2)cc1 | -11 | nt | 1 | nt
COCCN(CCOC)Cc1cc(=O)oc2ccccc12 | 7 | nt | -1 | nt
O=C(COC(=O)CNC(=O)c1ccco1)NCCN1C(=O)CSC1=O | -1 | 320* | -2 | 0
Cc1cc(NC(c2ccc(Cl)cc2)c2ccc3cccnc3c2O)no1 (centres undefined) | 35* | 41 | -12 | 0
COc1ccc(/C=C2\SC(=O)N(CC(=O)Nc3ccccc3O)C2=O)cc1OC | -33 | 21 | 35* | 0
CC(C)c1onc(C(=O)NCCc2ccccc2)c1[N+](=O)[O-] | 4 | 108 | 5 | 0
O=C(NCc1ccco1)c1sc2cc(Cl)ccc2c1Cl | -14 | 12 | 38* | 0
CSc1cccc(NC(=O)C2C3C=CC4(O3)C2C(=O)N(CCN2CCOCC2)C4C(=O)NC2CCCCC2)c1 (centres undefined) | 2 | -2 | 37* | 0
NN1C(=O)/C(=C\c2ccco2)SC1=S | -8 | -2 | 5 | 0
COc1ccc(OCC(=O)NC2CCCCCCC2)cc1 | 6 | 22 | 1 | 0
O=C(N[C@H]1CC[C@H](CCNS(=O)(=O)c2ccc(Cl)cc2)O[C@@H]1CO)c1cccc(F)c1 | -6 | nt | 6 | nt
Cc1ccc(S(=O)(=O)N2CCN(C)CC2c2ccccc2)cc1 (centres undefined) | 13 | -3 | 11 | 0
COc1cc(OC)cc(C(=O)N[C@H](C(=O)Nc2cccc(S(=O)(=O)N3CCCC3)c2)C(C)C)c1 | -32 | 720* | -15 | 0
CC1=NN(c2nc(-c3ccc(C)cc3)cs2)C(=O)C1N=Nc1ccc(C(N)=O)cc1 (centres undefined) | 1 | 441* | 10 | 0
COc1ccccc1C(=O)N/N=C/c1ccc2c(c1)OCO2 | 0 | 301* | 14 | 0
CN(C)c1cccc(O)c1 | -7 | -9 | 47* | 0
CS(=O)(=O)N1CCC(C(=O)N2CCN(c3ccccc3F)CC2)CC1 | 3 | 310* | 5 | 0
CC(C)(C)S(=O)(=O)c1ccc(S(=O)(=O)C(C)(C)C)s1 | nt | 949* | nt | 0
SMILES | HGIII-sPLA2 inh | Mot1-301 SUMO | SKN-1 inh | Efflux pump inh
N/C(=N\OC(=O)c1cccs1)c1ccc(Cl)cc1 | 1 | -4 | 52* | 0
CC(=O)NC1=CC(=C[N+](=O)[O-])C=C1O | 6 | nt | -7 | nt
COc1ccc2c(c1)sc1nc(-c3ccccc3)cn12 | -6 | 6 | 37* | 0
CC(/C=N/N1CCN(Cc2ccccc2)CC1)=C\c1ccccc1 | 3 | 117 | 62* | 0
CN(C)c1ccc(CN(C(=O)c2ccc(Cl)c([N+](=O)[O-])c2)C2CCS(=O)(=O)C2)cc1 (centres undefined) | -2 | 341* | -9 | 0
N#Cc1ccccc1S(=O)(=O)N1CCN(C(=O)c2cc3c(s2)CCC3)CC1 | -7 | nt | -17 | nt
Cc1ccc(CNC(=O)[C@H]2O[C@@H](n3cnc4c(N)ncnc43)[C@H](O)[C@@H]2O)o1 | 0 | nt | 17 | nt
CC1CN(S(=O)(=O)c2cccc(C(=O)OCC(=O)Nc3ccc4c(c3)OCO4)c2)CC(C)O1 (centres undefined) | -6 | -11 | 44* | 0
Nc1cc2c(cc1C(=O)c1ccccc1F)OCCO2 | 6 | -9 | 3 | 0
O=C(CCN1CCN(S(=O)(=O)c2ccc(Cl)cc2)CC1)Nc1ccc(F)cc1 | -4 | -15 | 46* | 0
O=C1CC(c2ccccc2)Sc2ccccc2N1 (centres undefined) | 0 | -9 | 32 | 0
